# Reference: the OligoGym collection
# Target: PHF15
# Assay: pooled miR-30 sensor sort-seq; sequence = guide strand
# Settings: shRNA
row,Sequence,sensor-assay potency score (higher = more potent)
1,TAGATGTCGCATGACTGTCAGT,-1.14
2,TTGACCTCATCGTTGTCTGCTA,-0.147
3,TGTCGCATGACTGTCAGTGGTG,-0.605
4,TTCAATAAGTTTCATCTGCAGG,-0.499
5,ATCTCGTCCAAGTCATAGCGGC,-1.39
6,TTGTCTGCTAATATAGTCCGCA,0.0345
7,TTGAACTTGACCTCATCGTTGT,0.744

# Target: PHF19
# Assay: as above
# Settings: shRNA
row,Sequence,sensor-assay potency score (higher = more potent)
1,TAAACTTTGAATTTCATCCAGC,0.174
2,TTGCTTAGAGCTGCTGACCCTC,-1.03
3,TGAATCTTTTTGAAGGTGCAGA,0.0337
4,TTTTCTTCTATAAACTCGCCTT,-0.149
5,TAGTTGGTGATAGATGACTTGA,-1.21
6,TAACATTGCAGCATCCGCAGGT,0.519
7,TTTATAACTGTTCAGAGCGTTG,-1.51
8,TTGAATTTCATCCAGCGTGAAG,-1.1
9,TTTTATAACTGTTCAGAGCGTT,0.145
10,TTCTTGATCTCCTTGCCGCAGA,-0.66
11,TTGTTCTTGACCTTCGCCAGGG,0.174
12,TTTGAAGTTGTTCTTGACCTTC,-0.341

# Target: PHF20
# Assay: as above
# Settings: shRNA
row,Sequence,sensor-assay potency score (higher = more potent)
1,TTAACTTTCCTTCTTTATCAGG,-0.815
2,TTAATGGGACTTCACATCCTTT,-1.47
3,TTTTAAACAGTCCACAACTTTG,-1.74
4,TAAACTTCTCTCGTTTATCAGG,-1.02
5,TTGACAGTCTGAACTACTCCAT,-0.0489
6,TTCCTTGTCTTCCTTCTCGTTC,-0.88
7,TTGTGTGAGGACCCACACCTGG,-1.15
8,TTGAATTTACAACTGTCTCCAA,0.401
9,TTCTCAATGGAGTCCATCCTGT,-0.423
10,TAAACTTATGGTCTAGGTCGAC,-0.7
11,TGACAGTCTGAACTACTCCATC,-1.04
12,TTTGTTACTTCCACAGTCGAAA,-0.866

# Target: PHF23
# Assay: as above
# Settings: shRNA
row,Sequence,sensor-assay potency score (higher = more potent)
1,TAACTTCCGCTTCTTGCTCTTC,-0.863
2,TTCTTAATCTTAGCACAGGAGA,-1.04
3,TTTTATAGACAACTGTCCCATT,-0.805
4,TTCTCTTGGATGACTTTGCTTT,-0.308
5,TTTAACTTCCGCTTCTTGCTCT,0.601
6,TTCAGAGTCTGTATCACTGGGG,0.423
7,TTAACTTCCGCTTCTTGCTCTT,0.475
8,TTGCCATCTCTTCTTCTTCTTC,-0.747
9,TAACATGTGATCAGATCCCATG,-0.921
